Consider ten compounds from PubChem BioAssay (NCATS).

The structures appear in SMILES notation. Values joined by “and” are separate entries in the source; they are usually repeats but may differ in a detail not shown here. Equal entries are not always repeated. Results filed as inconclusive are left out. Active and inactive are the calls of the source. Unless noted, calls come from the whole dose curve; as a rule, active = well fitted curve in the direction sought with a large enough effect; inconclusive = small, poorly fitted or top-dose-only effect, or another doubt; inactive = no such curve, though single readings can be large; an effect the other way counts as inactive or inconclusive.

Assay [1] can be described thus: Cell Viability - LYMP1-002 - Assay at 24 hr (AID 993). Note: % is set by controls: 0 for no effect and ±100 for the full control effect. As to conditions: LYMP1-002 lymphoblastoid cells viability; series mostly up to 92.2 µM. The gist of the method: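 Cells plated 2500/well, 5 hr 37 C; compounds added, 24 hr 37 C; CellTiter-Glo added, 30 min RT; luminescence read. Tetraoctylammonium bromide positive control. Hill-equation AC50.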
Assay [2] is described as follows: Cell Viability - LYMP1-002 - Assay at 40 hr (AID 994). Note: nearly all actives have a fitted effect of over 60% in size. Note: potency is the fitted concentration of half-maximal effect. As to conditions: LYMP1-002 lymphoblastoid cell viability; series mostly up to 92.2 µM. The gist of the method:
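Luminescent ATP signal served as the viability readout, with decreases taken as toxicity. Cells were treated with compounds across a concentration range for 40 hours at 37 C, and AC50 values came from standard Hill modeling.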

Assay [3] is described as follows: qHTS Assay for Identification of Small Molecule Inducers of Hypoxia Response (AID 2120; active = well fitted curve in the direction sought with a large enough effect in the signal ratio, with a control signal flat, not every such curve was filed as active; the % refers to the signal ratio; note: 0% is about no effect). As to conditions: hypoxia response reporter cells, beta-lactamase ratio readout; series mostly up to 104 µM. Summed up:
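ME-180 HRE-bla cells plated in Opti-MEM/0.5% dialyzed FBS, rested 4-5 h, then dosed with compound titrations by pin tool. After 17 h at 37 degrees C, CCF4 dye loaded 2.5 h at RT; 460/530 nm ratio gave %Activity and AC50.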

In assay [4] the target is Alpha-galactosidase (Coffea arabica) (UniProt Q42656). As to the kind of experiment: Counterscreen for Glucocerebrosidase Inhibitors: qHTS Assay for Coffee Bean alpha-Galactosidase at pH 5.9 (AID 998).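 Note: plate controls were uninhibited enzyme for no effect and no-enzyme basal signal for full effect.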 Particulars: coffee bean alpha-galactosidase enzyme assay; series mostly up to 76.9 µM. The gist of the method: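 Compounds were titrated from 0.7 nM to 77 uM against green coffee bean alpha-galactosidase (2 nM) using 80 uM fluorogenic 4-methylumbelliferyl substrate. After 20 min at room temperature, reactions were stopped at pH 10 and read by fluorescence.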
Sequence of Alpha-galactosidase (Coffea arabica) (Q42656 whole entry, looked up): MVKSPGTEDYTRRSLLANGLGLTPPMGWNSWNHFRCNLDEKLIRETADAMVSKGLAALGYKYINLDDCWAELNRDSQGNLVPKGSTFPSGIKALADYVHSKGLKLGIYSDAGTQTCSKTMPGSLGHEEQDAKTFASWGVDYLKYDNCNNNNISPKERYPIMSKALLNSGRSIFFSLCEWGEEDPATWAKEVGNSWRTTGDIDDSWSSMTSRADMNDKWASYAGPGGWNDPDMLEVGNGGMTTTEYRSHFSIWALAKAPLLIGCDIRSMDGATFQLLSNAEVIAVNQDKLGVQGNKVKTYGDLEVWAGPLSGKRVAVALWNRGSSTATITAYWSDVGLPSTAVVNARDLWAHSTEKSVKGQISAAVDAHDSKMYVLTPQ

Assay [5] is described as follows: qHTS for differential inhibitors of proliferation of Plasmodium falciparum line 7G8 (AID 1815).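 For activity change, negative = inhibition: plate controls were vehicle wells for no effect and reference inhibitor wells for full effect.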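 Note: parasite growth measured after three days of incubation.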 Note: potency is the fitted concentration of half-maximal effect. As to conditions: Plasmodium falciparum 7G8 proliferation inhibition; series mostly up to 28.7 µM. Background: In qHTS, concentration-response curves come from the screen itself.
The nature of assay [6]: qHTS for differential inhibitors of proliferation of Plasmodium falciparum line GB4 (AID 1816).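 For activity change, negative = inhibition: 0% = vehicle DMSO and -100% = reference inhibitor.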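 Note: parasite growth measured after 72 h incubation.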 Note: potency is the fitted concentration of half-maximal effect. Particulars: Potency: Plasmodium falciparum GB4 proliferation inhibition; series mostly up to 28.7 µM.
Assay [7] can be described thus: qHTS for differential inhibitors of proliferation of Plasmodium falciparum line 3D7 (AID 1876). Note: potency is the fitted concentration of half-maximal effect. Particulars: P. falciparum 3D7 proliferation inhibition; series mostly up to 28.7 µM.
The nature of assay [8]: qHTS for differential inhibitors of proliferation of Plasmodium falciparum line D10 (AID 1877).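 For activity change, negative = inhibition: plate controls were vehicle wells for no effect and reference inhibitor wells for full effect.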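 Note: parasites grown with compound for 72 h before DNA staining.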 Note: potency is the fitted concentration of half-maximal effect. Particulars: series mostly up to 28.7 µM.
The nature of assay [9]: qHTS for differential inhibitors of proliferation of Plasmodium falciparum line Dd2 (AID 1882).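 For activity change, negative = inhibition: plate controls were DMSO vehicle for no effect and 0.29 µM artemisinin for full effect.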 Note: nearly all actives have a fitted effect of over 65% in size. Note: potency is the fitted concentration of half-maximal effect. As to conditions: Potency: Plasmodium falciparum Dd2 proliferation inhibition; series mostly up to 28.7 µM. The gist of the method:
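Dd2-infected erythrocytes (0.3% parasitemia, 2.5% hematocrit final) incubated with compound 72 h at 37 C, 5% CO2; lysed with saponin/Triton buffer containing SYBR Green I, incubated overnight in the dark, then read by fluorescence (485/535 nm). Normalized to 0.29 uM artemisinin and DMSO.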

Assay [10] is described as follows: qHTS for differential inhibitors of proliferation of Plasmodium falciparum line W2 (AID 1883).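 Note: potency is the fitted concentration of half-maximal effect; parasites grown with compound for 72 h before lysis and staining.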 Particulars: Potency: Plasmodium falciparum W2 proliferation inhibition; series mostly up to 28.7 µM.
Assay [11] in a line: qHTS for differential inhibitors of proliferation of Plasmodium falciparum line HB3 (AID 1886).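 For activity change, negative = inhibition: plate controls were vehicle for no effect and reference inhibitor for full effect.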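 Note: parasites grown with compound for 72 h before SYBR Green readout.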 Note: potency is the fitted concentration of half-maximal effect. Particulars: Potency: Plasmodium falciparum HB3 proliferation inhibition; series mostly up to 28.7 µM.
Assay [12] in a line: qHTS Assay for Lipid Storage Modulators (AID 1519; calls by dose curve). Particulars: Drosophila S3 cells, BODIPY lipid droplet/cell ratio, laser cytometry, cells loaded with oleic acid. Summed up: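 Cells seeded at 5,000 per well were treated with compounds over a concentration series and loaded with oleic acid (400 uM, as added). Lipid droplet fluorescence (488 nm excitation, 500-530 nm channel) was read by laser-scanning cytometry and normalized to 20 uM Triacsin C.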

Assay [13] in a line: Counterscreen for APE1 Inhibitors: Fluorescent Dye Displacement Validation Assay (AID 1707).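 Note: plate controls were ThO with dsDNA and no compound for no effect and ThO without dsDNA for full effect.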 Particulars: fluorescent dye displacement from DNA; series mostly up to 57.1 µM. The gist of the method: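 Compounds are scored by their ability to displace Thiazole Orange (250 nM) from a 50 nM TAMRA-tagged duplex bearing a tetrahydrofuran abasic site. Buffer is 50 mM Tris-HCl pH7.5, 50mM NaCl, 2 mM MgCl2, 0.01% Tween-20.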
For orientation: Counterscreens check selectivity or assay interference.

Assay [14] has as its target Endonuclease 4 (Escherichia coli (strain K12)) (UniProt P0A6C1). As to the kind of experiment: Counterscreen for APE1 Inhibitors: qHTS Validation Assay for Inhibitors of Endonuclease IV (AID 1708). Note: % is set by controls: 0 for no effect and ±100 for the full control effect. As to conditions: E. coli endonuclease IV, DNA cleavage fluorescence; series mostly up to 57.1 µM. The gist of the method:
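qHTS concentration-response format; LOPAC1280 tested under APE1-screen conditions. 2 nM enzyme, 15 min compound preincubation at RT, then 50 nM TAMRA/BHQ-2 abasic substrate; kinetic fluorescence read, three reads at 60 s intervals.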

Assay [15] addresses Ferritin light chain (Equus caballus) (UniProt P02791). As to the kind of experiment: qHTS Validation Assay for Identification of Novel General Anesthetics (AID 2323). Note: % is set by controls: 0 for no effect and ±100 for the full control effect. As to conditions: horse apoferritin, anesthetic-site fluorescent probe displacement; series mostly up to 76.9 µM. Summed up:
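Competitive displacement of profluorescent 1-aminoanthracene (1-AMA, 50% saturated solution in PBS) from 10 uM horse-spleen apoferritin. Compounds incubated 10 min at room temperature; fluorescence read at 380 nm excitation/535 nm emission, normalized to free 1-AMA and complex, fitted with four-parameter Hill equation.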

The target of assay [16] is Alpha-galactosidase A (Homo sapiens) (UniProt P06280). The assay is described as follows: Counterscreen for Glucocerebrosidase Inhibitors: qHTS Assay for Human alpha-Galactosidase at pH 4.5 (AID 992). Note: 0% is about no effect. As to conditions: purified enzyme, fluorogenic substrate; series mostly up to 76.9 µM. Summed up: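 Quantitative HTS: compounds tested from 0.7 nM up to 77 uM against 2 nM enzyme with 80 uM 4-MU alpha-D-galactopyranoside. The 20 min room-temperature reaction is stopped with 1M NaOH/1M glycine, pH 10.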
Sequence of Alpha-galactosidase A (Homo sapiens) (P06280 whole entry, looked up): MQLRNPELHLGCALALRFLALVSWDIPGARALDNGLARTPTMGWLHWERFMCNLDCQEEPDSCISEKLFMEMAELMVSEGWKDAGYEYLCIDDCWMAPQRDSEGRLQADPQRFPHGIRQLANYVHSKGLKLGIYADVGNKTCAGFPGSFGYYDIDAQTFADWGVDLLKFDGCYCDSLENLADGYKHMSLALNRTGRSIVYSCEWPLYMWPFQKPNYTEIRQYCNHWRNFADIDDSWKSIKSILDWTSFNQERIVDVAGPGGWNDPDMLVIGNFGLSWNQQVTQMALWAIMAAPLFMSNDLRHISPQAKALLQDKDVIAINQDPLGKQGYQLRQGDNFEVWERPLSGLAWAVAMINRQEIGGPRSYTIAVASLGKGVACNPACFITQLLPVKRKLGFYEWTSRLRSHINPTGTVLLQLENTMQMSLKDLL

Assay [17] addresses alpha-glucosidase (Oryza sativa, rice) (UniProt Q653V4). The assay is described as follows: Counterscreen for Glucocerebrosidase Inhibitors: qHTS Assay for Rice alpha-Glucosidase at pH 5.0 (AID 997).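 Note: 0% = full activity with enzyme and -100% = basal without enzyme.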 As to conditions: rice alpha-glucosidase enzyme activity; series mostly up to 76.9 µM. The gist of the method: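 Rice alpha-glucosidase (4 nM final) with 400 uM 4-methylumbelliferyl-alpha-D-glucopyranoside in citrate buffer pH 5.0, 20 min at room temperature, stopped at pH 10; fluorescence 365/440 nm, compounds 0.7 nM–77 uM, AC50 from Hill fits.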

Assay [18] deals with DNA repair nuclease/redox regulator APEX1 (Homo sapiens) (UniProt P27695). As to the kind of experiment: qHTS Validation Assay for Inhibitors of the Human Apurinic/apyrimidinic Endonuclease 1 (APE1) (AID 1705;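 note: TAMRA fluorescence gain over two minutes as APE1 cuts a quenched THF abasic duplex; % is set by controls: 0 for no effect and ±100 for the full control effect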). Particulars: purified APE1 endonuclease activity, fluorescence, titration; series mostly up to 57.1 µM. Summed up:
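Human APE1 was preincubated with compound for 15 min at room temperature, then 50 nM (final) THF-abasic double-stranded DNA substrate bearing 5'-TAMRA and 3'-BHQ-2 was added. Incision-driven fluorescence rise (ex 525/em 598 nm) was read kinetically.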

[19] abbreviates: measured here: cell count channel max response.
Where [20] appears, read: measured here: lipid channel max response.

Sequence of Ferritin light chain (Equus caballus) (P02791 2-175 limits assumed): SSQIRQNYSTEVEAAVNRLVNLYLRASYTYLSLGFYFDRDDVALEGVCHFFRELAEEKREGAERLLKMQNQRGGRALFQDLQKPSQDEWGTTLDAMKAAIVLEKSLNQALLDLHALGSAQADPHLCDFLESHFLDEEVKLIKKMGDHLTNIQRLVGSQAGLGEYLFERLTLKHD
Sequence of DNA repair nuclease/redox regulator APEX1 (Homo sapiens) (P27695 whole entry, looked up): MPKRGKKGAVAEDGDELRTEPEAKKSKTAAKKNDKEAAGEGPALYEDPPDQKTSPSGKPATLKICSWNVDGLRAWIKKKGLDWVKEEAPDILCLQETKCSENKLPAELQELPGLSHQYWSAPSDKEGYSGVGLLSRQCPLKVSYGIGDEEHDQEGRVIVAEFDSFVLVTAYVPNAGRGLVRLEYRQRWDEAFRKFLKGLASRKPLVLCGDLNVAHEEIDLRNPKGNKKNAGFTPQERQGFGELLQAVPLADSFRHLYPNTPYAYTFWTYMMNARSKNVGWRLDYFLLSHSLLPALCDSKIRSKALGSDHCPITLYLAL

Take `C[C@]12CCC(=O)C=C1CC[C@@H]1[C@@H]2CC[C@@]2(C)[C@H]1CC[C@]2(C)O`: the Potency result in assay [1] and in assay [2] was “inactive” in each case. For the same compound, in assay [3], the outcome was inactive.
As to `CC(=O)N1CCN(c2ccc(OC[C@H]3CO[C@](Cn4ccnc4)(c4ccc(Cl)cc4Cl)O3)cc2)CC1`, in [4], the result was inactive. The Potency in assay [5] was 11.2 µM (active); in assay [6], 7.94 µM (active); in [7] it was 7.08 µM (active); in [8] it was 10 µM (active); in assay [9] it was 7.94 µM (active); in assay [10] it was 7.08 µM (active). In assay [11], the Potency is 11.2 µM (active).
Consider `CN1C(=O)CCS(=O)(=O)C1c1ccc(Cl)cc1` (stereo not given), for which the activity change, negative = inhibition in assay [12] (at 57.5 µM (top of the series)) was 6.74% (inactive) and -0.559% (inactive). Besides, the max response is 18.4% and 40.6% in [12] (setting [19]); 26.5% and 41.1% in assay [12] (setting [20]). Moreover, the compound was classed as inactive in assay [13], in assay [14] and in [15]. Further, the Potency result in [5], in assay [6], in [7], in [8], in assay [9] and in assay [11] was “inactive” throughout.
With `Clc1cccc(SC2CCNCC2)n1`, in [12] (at 57.5 µM (top of the series)), the activity change, negative = inhibition is -5.67% (inactive). The max response in assay [12] (setting [19]) is -24.9%; in assay [12] (setting [20]) it was -29.2%.
Take `COc1cc(OC)c(OC)cc1C=O`: the Potency entry in [1] and in [2] was “inactive” in each case. Also, the activity change, negative = inhibition in assay [12] (at 57.5 µM (top of the series)) is 10.2% (inactive). In addition, the figures for the max response in assay [12] (setting [19]) and in assay [12] (setting [20]) were 14.2% and 28.2%, respectively. Besides, the outcome in assay [3] was inactive.
As for `COc1c2c(cc3c1OCO3)CCN(C)C2`, the activity change, negative = inhibition in assay [12] (at 25.7 µM (top of the series)) is 1.64% (inactive). For the same compound, the max response amounted to 2.73% in assay [12] (setting [19]) and 3.88% in assay [12] (setting [20]).
Regarding `CCC1(CC)C(=O)C=CNC1=O`, the activity change, negative = inhibition in [12] (at 25.7 µM (top of the series)) was -2.39% (inactive); in assay [12] (at 57.5 µM (top of the series)), 5.04% (inactive). Moreover, the max response in assay [12] (setting [19]) is -5.28% and 19.1%; in assay [12] (setting [20]), -7.28% and 25.2%.
As to `NC(=O)CS(=O)C(c1ccccc1)c1ccccc1` (stereo not given), in assay [12] (at 57.5 µM (top of the series)), the activity change, negative = inhibition is 4.67% (inactive). Besides, the max response was 3.09% in [12] (setting [19]) and 10.7% in assay [12] (setting [20]).
`Oc1ccc(Cl)cc1`: the Potency entry in assay [1] and in assay [2] was “inactive” each time. For the same compound, in assay [3], the result was inactive.
In the case of `O=C(O)CCCc1ccc(N(CCCl)CCCl)cc1`, the outcome in assay [16], in assay [17], in assay [4], in assay [13], in assay [14] and in [3] was inactive. Further, the outcome in assay [15] was inactive. Besides, the Potency entry in assay [1] and in assay [18] was “inactive” each time. Further, the Potency is 25.1 µM (active) in assay [2] and 11.2 µM (active) in [10]. The activity change, negative = inhibition in [12] (at 25.7 µM (top of the series)) is 2.25% (inactive); in assay [12] (at 57.5 µM (top of the series)), 2.66% (inactive). For the same compound, the max response in assay [12] (setting [19]) is -7.28% and 5.28%; in assay [12] (setting [20]), -5.54% and 10.7%.
